From PubChem BioAssay AID1159580 (chemical genetic matrix, 2015)
Screen size: about 5,500 compounds; about 2,000 (36%) were called active. Inconclusive results (about 18%) are left out. Rule as the data show it: active = normalized growth mostly below about 0.91 (no sharp cut-off); inconclusive = no clear call, values can overlap the other calls; inactive = mostly above about 0.92. This is one part of the list.

Assay: chemical genetic growth profiling, strain panel (AID 1159580);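 also: tested at 20 µM; growth read once vehicle control cultures reached saturation at 30 °C; 1 = growth at the plate median or of vehicle wells; lower values mean less growth of the strain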
Details: S. cerevisiae deletion strains, growth OD
[1] = locus YCL061C, strain MRC1, stronger effect = lower value
[2] = locus YHR030C, strain SLT2, stronger effect = lower value
[3] = locus YAL013W, strain DEP1, stronger effect = lower value
[4] = locus YBR229C, strain ROT2, stronger effect = lower value
[5] = locus YDL101C, strain DUN1, stronger effect = lower value
[6] = locus YDR150W, strain NUM1, stronger effect = lower value
[7] = locus YEL061C, strain CIN8, stronger effect = lower value
[8] = locus YGR078C, strain PAC10, stronger effect = lower value
[9] = locus YHR087W, strain rtc3, stronger effect = lower value
[10] = locus YJR043C, strain POL32, stronger effect = lower value
[11] = locus YJR075W, strain HOC1, stronger effect = lower value
[12] = locus YKL190W, strain CNB1, stronger effect = lower value
[13] = locus YLR039C, strain RIC1, stronger effect = lower value
[14] = locus YLR058C, strain SHM2 (second series), stronger effect = lower value
[15] = locus YLR085C, strain ARP6, stronger effect = lower value
[16] = locus YLR262C, strain YPT6, stronger effect = lower value
[17] = locus YML094W, strain GIM5, stronger effect = lower value
[18] = locus YMR219W, strain ESC1, stronger effect = lower value
[19] = locus YMR263W, strain SAP30, stronger effect = lower value
[20] = locus YNL128W, strain TEP1, stronger effect = lower value
[21] = locus YNL153C, strain GIM3, stronger effect = lower value
[22] = locus YNL298W, strain CLA4 (second series), stronger effect = lower value
[23] = locus YNL322C, strain KRE1, stronger effect = lower value
[24] = locus YNR030W, strain Alg12, stronger effect = lower value
[25] = locus YPL055C, strain LGE1, stronger effect = lower value
[26] = locus YPL241C, strain CIN2, stronger effect = lower value
[27] = locus YPR135W, strain CTF4, stronger effect = lower value

Measured: normalized growth

C=C(NC(=O)C(=C)NC(=O)c1csc(C2=NC3c4csc(n4)C4NC(=O)c5csc(n5)C(C(C)(O)C(C)O)NC(=O)C5CSC(=N5)C(=CC)NC(=O)C(C(C)O)NC(=O)c5csc(n5)C3(CC2)NC(=O)C(C)NC(=O)C(=C)NC(=O)C(C)NC(=O)C(C(C)CC)NC2C=Cc3c(C(C)O)cc(nc3C2O)C(=O)OC4C)n1)C(N)=O (configuration not stated)
inactive: locus YAL021C, strain ccr4, stronger effect = lower value 1.01 | locus YAL026C, strain drs2, stronger effect = lower value 1.01 | locus YAL030W, strain snc1, stronger effect = lower value 1.01 | locus YBL061C, strain skt5, stronger effect = lower value 1 | locus YBR009C, strain hhf1, stronger effect = lower value 1 | locus YBR023C, strain chs3, stronger effect = lower value 1.01 | locus YBR171W, strain sec66, stronger effect = lower value 1.02 | locus YBR231C, strain swc5, stronger effect = lower value 1.01 | locus YBR279W, strain paf1, stronger effect = lower value 0.986 | locus YCL011C, strain gbp2, stronger effect = lower value 1 | locus YCL016C, strain dcc1, stronger effect = lower value 1.02 | [1] 1.01 | locus YCL069W, strain vba3, stronger effect = lower value 1.01 | locus YCR088W, strain abp1, stronger effect = lower value 1.02 | locus YDL005C, strain med2, stronger effect = lower value 0.993 | locus YDL040C, strain nat1, stronger effect = lower value 0.993 | locus YDR001C, strain nth1, stronger effect = lower value 1.01 | locus YDR069C, strain doa4, stronger effect = lower value 1.01 | locus YDR137W, strain rgp1, stronger effect = lower value 1.04 | locus YDR159W, strain sac3, stronger effect = lower value 1 | locus YDR195W, strain ref2 1.01 | locus YDR297W, strain sur2, stronger effect = lower value 1 | locus YDR334W, strain swr1, stronger effect = lower value 1.02 | locus YDR335W, strain msn5, stronger effect = lower value 0.991 | locus YDR392W, strain spt3, stronger effect = lower value 1.01 | locus YEL003W, strain gim4, stronger effect = lower value 1.01 | locus YEL037C, strain rad23, stronger effect = lower value 1 | locus YEL061C, strain CIN8 (second series), stronger effect = lower value 1.02 | locus YER015W, strain faa2, stronger effect = lower value 0.993 | locus YER016W, strain bim1, stronger effect = lower value 1 | locus YER111C, strain swi4, stronger effect = lower value 1.03 | locus YER155C, strain BEM2 (second series), stronger effect = lower value 1.06 | locus YFR010W, strain ubp6, stronger effect = lower value 1.01 | locus YGL167C, strain pmr1, stronger effect = lower value 1.01 | locus YGL173C, strain kem1, stronger effect = lower value 1.01 | locus YGL227W, strain vid30, stronger effect = lower value 0.989 | locus YGL240W, strain doc1, stronger effect = lower value 1.01 | locus YGL253W, strain hxk2, stronger effect = lower value 1.01 | locus YHR013C, strain ard1, stronger effect = lower value 1.03 | locus YHR027C, strain rpn1, stronger effect = lower value 1.01 | [2] 0.979 | locus YHR079C, strain IRE1, stronger effect = lower value 0.99 | locus YHR142W, strain chs7, stronger effect = lower value 1.03 | locus YJL092W, strain hpr5, stronger effect = lower value 1.01 | locus YJL095W, strain BCK1 (second series), stronger effect = lower value 1.01 | locus YJL095W, strain BCK1, stronger effect = lower value 0.981 | locus YJL115W, strain asf1, stronger effect = lower value 1.01 | locus YJL129C, strain trk1, stronger effect = lower value 1 | locus YJL154C, strain vps35, stronger effect = lower value 1.02 | locus YJL164C, strain tpk1, stronger effect = lower value 1.01 | locus YJL166W, strain qcr8, stronger effect = lower value 1.02 | locus YJL187C, strain SWE1, stronger effect = lower value 1.01 | locus YJR066W, strain TOR1, stronger effect = lower value 0.968 | locus YKL160W, strain elf1, stronger effect = lower value 1.02 | locus YKR026C, strain gcn3, stronger effect = lower value 0.997 | locus YKR091W, strain srl3, stronger effect = lower value 0.984 | locus YLL001W, strain dnm1, stronger effect = lower value 1.02 | locus YLL026W, stronger effect = lower value 0.995 | locus YLL041C, strain sdh2, stronger effect = lower value 1.01 | locus YLR027C, strain aat2, stronger effect = lower value 0.999 | locus YLR113W, strain HOG1, stronger effect = lower value 0.987 | locus YLR221C, strain rsa3, stronger effect = lower value 0.994 | locus YLR258W, strain gsy2, stronger effect = lower value 1.02 | locus YLR262C, strain YPT6 (second series), stronger effect = lower value 1.04 | locus YLR320W, strain mms22, stronger effect = lower value 1.02 | locus YLR342W, strain FKS1, stronger effect = lower value 1.02 | locus YLR357W, strain rsc2, stronger effect = lower value 0.969 | locus YLR370C, strain arc18, stronger effect = lower value 1 | locus YLR384C, strain iki3, stronger effect = lower value 1.01 | locus YML120C, strain ndi1, stronger effect = lower value 1 | locus YMR058W, strain fet3, stronger effect = lower value 1 | locus YMR125W, strain sto1, stronger effect = lower value 1.01 | locus YMR129W, stronger effect = lower value 0.999 | locus YMR205C, strain PFK2, stronger effect = lower value 1.01 | locus YMR231W, strain pep5, stronger effect = lower value 0.983 | locus YNL071W, strain lat1, stronger effect = lower value 1.01 | locus YNL183C, strain NPR1, stronger effect = lower value 0.971 | locus YNL209W, strain ssb2, stronger effect = lower value 1 | locus YNL248C, strain rpa49, stronger effect = lower value 0.994 | locus YNL322C, strain KRE1 (second series), stronger effect = lower value 1.02 | locus YNR049C, strain mso1, stronger effect = lower value 1.01 | locus YOR001W, strain rrp6, stronger effect = lower value 1.02 | locus YOR070C, strain gyp1, stronger effect = lower value 1.01 | locus YOR080W, strain dia2, stronger effect = lower value 1.02 | locus YOR083W, strain WHI5, stronger effect = lower value 1.01 | locus YOR106W, strain vam3, stronger effect = lower value 1.03 | locus YOR231W, strain MKK1, stronger effect = lower value 0.981 | locus YOR265W, strain rbl2, stronger effect = lower value 1.02 | locus YOR270C, strain vph1, stronger effect = lower value 1 | locus YOR290C, strain snf2, stronger effect = lower value 1.01 | locus YPL051W, strain arl3, stronger effect = lower value 1.01 | locus YPL078C, strain atp4, stronger effect = lower value 1.01 | locus YPL106C, strain sse1, stronger effect = lower value 0.982 | locus YPL240C, strain hsp82, stronger effect = lower value 0.997 | locus YPL256C, strain CLN2, stronger effect = lower value 0.979

CCC(C(=O)Nc1ccc(C(F)(F)F)cc1)c1ccccc1 (configuration not stated)
inactive: [3] 0.989 | [4] 0.984 | [1] 0.958 | [5] 0.956 | locus YDL134C, strain PPH21, stronger effect = lower value 0.977 | [6] 0.952 | [7] 1.03 | [8] 0.958 | [2] 0.986 | [9] 0.998 | [10] 0.972 | [11] 0.96 | [12] 0.982 | [13] 0.923 | [14] 0.982 | [15] 0.925 | [16] 0.987 | [17] 0.981 | [18] 0.994 | [19] 0.99 | [20] 0.982 | [21] 0.968 | [22] 0.945 | [23] 0.99 | [24] 0.976 | [25] 1.01 | [26] 0.932 | [27] 0.906

CC(C)c1ccc(NC(=S)NC(=O)c2ccc(C(F)(F)F)cc2)cc1
inactive: [3] 1 | [4] 1.02 | [1] 1.01 | [5] 1.01 | [6] 1 | [7] 1.02 | [8] 1.02 | locus YGR229C, strain SMI1, stronger effect = lower value 1.02 | [2] 1.1 | [9] 1.02 | [10] 1.01 | [11] 1 | [12] 1.02 | [13] 1.09 | [14] 1.02 | [16] 1.07 | [17] 1.02 | [18] 1.01 | [19] 1 | locus YMR307W, strain GAS1, stronger effect = lower value 1.3 | [20] 1.02 | [21] 0.989 | [22] 1.06 | [23] 1.01 | [24] 1.01 | [25] 0.997 | [26] 1.13 | [27] 1.09
active: [15] 1.23 [resistant]
